In all, about 69,000 compounds went through this assay and about 8,600 (12%) showed an effect of 50% or more. Many of the other results were omitted from the sample, so strong results are more common in it than they were.
tested on: Plasmodium berghei; test: Screen against P. berghei liver stage (PbLuc), transformed with Luciferase, at 10uM; format: functional, HepG2; settings: tested at 10 uM

Structure (SMILES) | INHIBITION [%]
O=C1N(Cc2ccc(F)c(F)c2)CCCC1(O)CNCc1ccccn1 (stereo not drawn) | 4.25
CC1CCCN(c2ccccc2OCC(=O)NC2CC2)C1 (stereo not drawn) | 42.6
Cn1nc2c(cc1=O)CN(Cc1nc3ccccc3c(=O)[nH]1)CC2 | 9.04
Cc1noc(C)c1CN(C)C(=O)COc1cccc(C#N)c1 | 8.08
Cc1ccc(CN2C[C@@H]3COC[C@@H](CC(=O)N4CCOCC4)[C@@H]3C2)s1 | -3.52
O=C(Nc1ccc(CCN2CCOCC2)cc1)C1CCCC1 | -7.85
Cc1ccc(N2CCCC(NCc3ccc(-n4ccnc4)cc3)C2)nn1 (stereo not drawn) | 11.5
CN1CCN(CCO)C(=O)C12CCN(Cc1ccsc1)CC2 | 18.2
CC(OCC1CC1)C(=O)Nc1cccc(C(=O)Nc2ccccn2)c1 (stereo not drawn) | 36.5
O=C(C1CCOCC1)N1CCc2ncc(CN3CCOCC3)n2CC1 | -3.88
O=C(c1ccccn1)N1C[C@H]2CC[C@@H](C1)N(C(=O)CCC1CCCC1)C2 | -36.6
CN(C)S(=O)(=O)N1CCC(C)(c2ncc(C(N)=O)s2)CC1 | -7.66
COc1ccc(CCCC(=O)NCc2c(C)noc2C)cc1F | 29.3
COCCC(=O)N1CC2(CCN(Cc3cccc(Cl)c3)CC2)C1 | 15.9
OCc1ccc(-c2c(-c3ccccc3)ncn2CCN2CCOCC2)o1 | 53.3
CC(C)(C)c1ncc(CNCC2CN(C3CC3)CCO2)s1 (stereo not drawn) | 37.7
CC(=O)Nc1nc(CN2CCOC(Cn3nc(C)cc3C)C2)cs1 (stereo not drawn) | 15.6
O=C1COc2cccc(OCc3ccccn3)c2N1 | 12.3
CCN(CC)C(=O)[C@@H]1C[C@@H](N)CN1c1nc(N(C)C)nc(C)c1C | 62.6
Cc1cccc(C(=O)N2CCc3ncnc(C4CCOC4)c3CC2)n1 (stereo not drawn) | 15.9
CS(=O)(=O)CCCNC(=O)C1(c2cccc(Cl)c2)CC1 | 28.3
CC(C)c1cc(-c2cnn(C)c2C2CC2)c(C#N)c(N)n1 | -14.3
CCn1cnnc1CNC(=O)N1CCOC(c2ccc(Cl)cc2)C1 (stereo not drawn) | 27.5
O=C(NC1CC1)C1(Cc2ccccc2-c2ccncc2)CCOCC1 | 76.1
CN(Cc1ccc(Cl)c(Cl)c1)C(=O)CNC(N)=O | -36.3

Structure (SMILES) | INHIBITION [%]
CC(C)(C)C(O)CN1CCN(C(=O)COCC2CC2)CC1 (stereo not drawn) | 10.6
CCn1cc(NC(=O)NCC(C)(C)N2CCc3ccccc3C2)cn1 | -31.8
COCC(=O)NC1CC2(CCN(CCN(C)C)CC2)c2ccccc21 (stereo not drawn) | 53.9
O=C1CC(c2ccsc2)c2sc(C(=O)O)c(-c3ccc(F)cc3)c2N1 (stereo not drawn) | -8
C[C@@H]1CN(C(=O)c2cccn2C)C[C@]12CCN(c1ccsc1)C2=O | 8.93
CN(CC(=O)N(C)C1CCCCC1)C1CCc2ccccc21 (stereo not drawn) | 37.2
Cc1cc(C)c(CNC(=O)NCCNc2ncccn2)c(=O)[nH]1 | 25.7
O=C(NC1CCC(N2C(=O)CCC2=O)CC1)c1c[nH]c2ccccc12 (stereo not drawn) | 76.7
Cn1cc(-c2cnc3n2CCC32CCN(S(C)(=O)=O)CC2)cn1 | -26.1
O=C(O)C1(Oc2cccc(F)c2)CCN(C2CCOCC2)CC1 | -15.2
Cc1nc(C)c(C(=O)N2CCc3[nH]nc(COc4ccccc4)c3C2)s1 | 49.5
Cn1ccc(C(=O)N2CCCC(Cc3cccc4ncccc34)C2)n1 (stereo not drawn) | 75.1
CN(C)CCN1CCO[C@@H]2CN(C(=O)Cc3ccsc3)CC[C@@H]2C1 | 51.2
CC(C)n1cnc2c(N3CCCC3)nc(C3CCNCC3)cc21 | -3.52
Cc1ccc(CN2CC[C@H]3[C@H]2CCN3S(=O)(=O)C2CC2)cc1 | 8.85
O=C(c1ccc(Br)s1)N1CCN(Cc2ccc(OC(F)(F)F)cc2)CC1 | 79
O=C(CSCc1ccncc1)NCc1csc(Br)c1 | 43.2
Cc1noc(C)c1CC(=O)N1CCC(Nc2cccnn2)CC1 | 17.883
CCC(CC)C(=O)NCc1cnn(CC)c1 | 20.1
Cn1ccc(CN2CCC(Oc3ccccc3)CC2)cc1=O | 25.6
COCc1noc(CN2CCC3(CC2)[C@H](O)C[C@@H]3OC)n1 | 15.8
CCOc1ccc(Cl)cc1CCNC(=O)c1ccc(=O)n(C)c1 | -10.8
CCC(=O)c1cccc(S(=O)(=O)NC(C)C#N)c1 (stereo not drawn) | 54.4
OC1(CNc2ccc(Br)cn2)CCC1 | -28.6
CCOc1cncc(N2CCN(c3ccccc3F)CC2)n1 | 3.77

Structure (SMILES) | INHIBITION [%]
Cc1ccc(C(CNCc2nccn2C)N2CCOCC2)s1 (stereo not drawn) | 47.4
Cc1cnc(CNC(=O)[C@@]23CCO[C@@H]2CCN(c2ncccn2)C3)cn1 | 9.51
COc1ncccc1CNCc1c(C(C)C)nn(C)c1Cl | 21.7
COc1cccc(-c2nc(CC(=O)NC3(C)CCS(=O)(=O)C3)cs2)c1 (stereo not drawn) | -10.1
Cc1cnn(CC2CCCN2c2ncnc3ccccc23)c1 (stereo not drawn) | 75.9
CC(=O)Nc1nc(CN2CCOC(Cn3cncn3)C2)cs1 (stereo not drawn) | 11.6
O=C(C1CCC2(CCN(c3ncccn3)CC2)CO1)N1CCCC1 (stereo not drawn) | -7.24
CN(Cc1ccco1)C[C@H]1OC[C@@H]2CCN(Cc3ccncc3)C[C@@H]21 | -46.8
CNC(=O)NC(C)c1nc(-c2ccccc2)c[nH]1 (stereo not drawn) | -51.8
COc1ccc(-c2cc(C3CCCCCN3S(=O)(=O)N(C)C)on2)cc1 (stereo not drawn) | 55.2
COc1ccccc1N1CC(NC(=O)c2cc(C(C)C)nn2C)CC1=O (stereo not drawn) | 69.4
CCc1nc(CN2CCN(C(=O)N3CCCCC3)CC2)cs1 | -2.53
Cc1nc[nH]c1-c1nccn1-c1ccc(C(N)=O)c(N2CCCC2)c1 | 50.5
Cc1cc(CN2CC[C@H]3C[C@@H](C)O[C@@H]3C2)no1 | 50.9
Cc1cc2nc(-c3ccccc3)cc(NCC3CCS(=O)(=O)C3)n2n1 (stereo not drawn) | -24.6
COCCN1C[C@@H]2[C@@H](OC)CCN(Cc3ccc(C)o3)[C@@H]2C1 | 15.4
COC(=O)[C@H](CCSC)NC(=O)Cc1c(C)nn(-c2ccccc2)c1C | 5.58
Cc1cc(C(=O)NCc2ccnc(OCC(F)(F)F)c2)no1 | -10.45
Cc1cccc(OC2CCN(c3nccnc3C#N)CC2)n1 | 11.4
Cc1cccn2cc(CC(=O)N(CCN(C)C)CC3CCCO3)nc12 (stereo not drawn) | 58.5
Cc1cc(NC(=O)NCc2nccn2C)ccc1OC(C)C | 37.1
Cc1ccc(C(=O)N2CCN(Cc3ccccc3)CC2)n1C | 27.6
O=C(NCC1CC1)C1=NOC2(CCN(Cc3ccc4c(c3)OCO4)C2)C1 (stereo not drawn) | 6.38

Source: ChEMBL document CHEMBL4513216, “Probing the Open Global Health Chemical Diversity Library for Multistage-Active Starting Points for Next-Generation Antimalarials” (ACS Infect Dis, 2020)
